Assay results published in ChEMBL document CHEMBL3988442, “University of Dundee, Small-Polar-MMV Screening Library” (2021).
Screen size: about 48,000 compounds; about 13,000 (27%) showed an effect of 50% or more. The list shows a part of the results.

What follows are molecules tested on Wolbachia pipientis (assay: Anti-Wolbachia Cell-Based Screen). Settings: 5 µM.
Assay type: functional
Parameters: scale not given: in the data most compounds retested in dose-response had high values

Row | Compound | Percent Effect [%]
1 | C[C@@H]1CN(C(=O)C2(N3CCCCC3)Cc3ccccc3C2)C[C@H](C)O1 | 1.52
2 | O=S1(=O)C[C@@H]2[C@H](C1)N(Cc1nc3ccccc3[nH]1)CCN2CC1CC1 | 0.3251
3 | CC(=O)N1CCN(C(=O)NCCCN(C)S(C)(=O)=O)CC1 | -13.58
4 | Cc1cc(-c2nn3c(C4CC4)nnc3s2)on1 | 189.6
5 | Cc1nn(-c2ccccc2)cc1C(=O)N1CCCN2CCCC2C1 (centres undefined) | 6.19
6 | Cn1cnnc1S(=O)(=O)C1CCN(C(=O)c2ccsc2)CC1 | -15.33
7 | Cc1nc(C2CCCN2CC(=O)NCCOc2ccccc2)no1 (centres undefined) | 3.183
8 | CC(C)=CCC/C(C)=C/CN1CCN(C)C2(CCNC(=O)CC2)C1 (centres undefined) | 14.94
9 | CN(CCO)C[C@@H]1CN(C(=O)c2cccc(OC(F)F)c2)C[C@@H]1CO | 95.7
10 | CC(C)N1C[C@H](NC(=O)c2coc(COc3cccc(F)c3)n2)[C@@H](O)C1 | 0.03825
11 | Cn1ncc(C(=O)O)c1C(=O)Nc1nc2ccccc2s1 | 107.6
12 | CCc1nnc(CN(C)C[C@@H]2CCCN3CCCC[C@H]23)o1 | -11.52
13 | O=C(C[C@H]1[C@H]2CN(Cc3ccc(F)cc3)C[C@@H]12)N1CCCC1.O=C(O)C(F)(F)F | -45.89
14 | CCC(=O)NCCc1cc(N2CCN(C(C)=O)CC2)nc(C2CC2)n1 | -11.66
15 | CCc1ncc(C(=O)NCCNC(=O)Cc2ccc(F)cc2)s1 | -2.58
16 | c1ccc(Cn2cc(CNC3CCc4ncnn4C3)cn2)cc1 (centres undefined) | 1.382
17 | CCNC(=O)c1ccnc(NCC2COc3cc(OC)ccc3C2)c1 (centres undefined) | -7.933
18 | COc1ccc2cc(C(=O)N3CCCCC3CC(N)=O)[nH]c2c1 (centres undefined) | -6.391
19 | O=C(c1cccn1Cc1cccs1)N1CCC(C(=O)N2CCCC2)CC1 | 86.86
20 | Cc1nc2ccccc2c(=O)n1CCC(=O)N1CCSCC1 | -8.454
21 | CN(C)C(=O)CCc1cncc(C2CCCN2Cc2ccccn2)n1 (centres undefined) | 97.92
22 | CC(O)CNC(=O)NCc1cccnc1OC1CCCC1 (centres undefined) | 3.42

Row | Compound | Percent Effect [%]
23 | COc1ccc2c(c1)[C@@H](CCNC(C)=O)CC(C)(C)O2 | 118.9
24 | C=C(C)COc1cccc(C(=O)N(CC)Cc2noc(C)n2)c1 | -33.22
25 | O=C(NCc1ccccc1)N1CCn2c(Cn3cccn3)cnc2C1 | -1.854
26 | Cc1nc(C(C)C)ncc1C(=O)N1CCc2c(nc(N(C)C)[nH]c2=O)C1 | -2.755
27 | COCCc1ncc(CN2C[C@H](C3CC3)[C@@H](N)C2)cn1 | -19.64
28 | CN(Cc1ccccc1)CC(C)(C)NC(=O)c1cnccn1 | 4.118
29 | O=C(NCC1CC1)[C@H]1CC[C@@H]2[C@@H](CCN2Cc2nccs2)O1 | 114.7
30 | COc1ccc(NC(=O)c2cccc(OC)c2OC)cc1 | -22.1
31 | CCSc1nnc(N2CCN(c3ccccc3)CC2)s1 | -16.68
32 | CCN(CC)C(CNS(=O)(=O)c1ccc(C(=O)NC)cc1)c1ccco1 (centres undefined) | 0.6188
33 | O=C(CCc1ccsc1)N(Cc1ccccn1)C1CC1 | 0.03996
34 | O=C(c1ccc(Cn2cc(Br)cn2)cc1)N1CCCC1 | 26.22
35 | CNC(=O)c1cccnc1NCCOc1ccc(CC#N)cc1 | 4.731
36 | CNS(=O)(=O)C1CCN(c2cc(C(C)C)nc(C(C)C)n2)C1 (centres undefined) | 80.93
37 | Cc1ccc(N2CC[C@H]3CO[C@H](CN(C)Cc4ccco4)[C@H]3C2)nn1.O=C(O)C(F)(F)F.O=C(O)C(F)(F)F | 95.46
38 | Cc1cccc(CN2C[C@@H]3COC[C@]3(CNC(=O)C3CC3)C2)c1.O=C(O)C(F)(F)F | 102.9
39 | Cc1ncc(S(C)(=O)=O)c(N2CCCN(Cc3ccccn3)CC2)n1 | 10.32
40 | CC(=O)Nc1ccc(OCc2noc(C(=O)N3CCCCCC3)n2)cc1 | 101
41 | O=C(c1ccc(=O)[nH]c1)N1CCC(Oc2cccc(C(F)(F)F)c2)CC1 | -22.64
42 | CCc1cnc(NCCS(=O)(=O)CC(C)C)nc1 | -2.356
43 | CCCN(C(=O)c1cccnc1)c1nc2c(s1)CCc1c-2cnn1C | 53.11
44 | NC(=O)N1CCC2(CCN(Cc3cccc(F)c3)CC2)CC1.O=C(O)C(F)(F)F | 7.684

Row | Compound | Percent Effect [%]
45 | NC(=O)C1CCN(C(=O)c2cc(S(=O)(=O)N3CCCCC3)cs2)CC1 | 2.088
46 | CC(C)C(=O)N1CCCC(Cc2ccccn2)C1 (centres undefined) | 90.21
47 | Cn1cnc(NC(=O)C2CC(=O)N(c3cccc(F)c3)C2)n1 (centres undefined) | 77.24
48 | CCCn1cc(C(=O)N2CCCC(c3nccn3CCOC)C2)c(C)n1 (centres undefined) | 0.1706
49 | Cc1nc(CNC(=O)Nc2ccc(N(C)C)nc2)sc1C | -4.03
50 | O=C(CCS(=O)(=O)C1CCCC1)N1CCCC(n2ccnc2)C1 (centres undefined) | 7.067
51 | CCCc1nc(N(C)CCc2noc(C(C)C)n2)c2cnn(C)c2n1 | 13.53
52 | O=C1CC2(CCN(Cc3ccc4cccc(O)c4n3)CC2)CN1 | -6.934
53 | Cn1cc(C2CCCN2C(=O)c2cnc(-c3ccccn3)s2)cn1 (centres undefined) | 99.88
54 | CC(O)C(=O)N1CCC(c2[nH]ncc2-c2ccccc2)CC1 (centres undefined) | 105.3
55 | Cc1cnn(C2CCCN(C(=O)c3cc(C4CC4)on3)C2)c1 (centres undefined) | 8.361
56 | COc1ccc(C(=O)N2CCC3(CCC(=O)N(C(C)C)C3)CC2)cc1C | 7.605
57 | CN(C)CC1(O)CCN(S(=O)(=O)c2cccc(F)c2)C1 (centres undefined) | 142.4
58 | CN(C)c1nccc(N(C)C2CCCCC2)n1 | -7.043
59 | N[C@H]1CN(C(=O)Cc2cc(F)cc(Cl)c2)C[C@@H]1C1CC1 | -8.09
60 | O=C(O)CSc1nnc(-c2ccco2)n1-c1ccccc1C(F)(F)F | -16
61 | CCOCCC(=O)N1C[C@H]2CC[C@@H]1CN(c1ncccn1)C2 | 22.34
62 | CN(CCCNC(=O)c1ccccc1F)CC(F)(F)F | 0.1047
63 | CNC(=O)c1ccc(C(=O)N2CCCC(n3cc(C)cn3)C2)cn1 (centres undefined) | -2.2
64 | COc1ccc(CCNC(=O)C2CCOC2)c(Cl)c1 (centres undefined) | -19.93
65 | CCc1nnc(CN(C)c2nc(C(C)C)nc3c2cnn3C)o1 | -14.59
66 | COc1ccc(Cc2noc(C3=NN(C)C(=O)CC3)n2)cc1OC | -17.82

Row | Compound | Percent Effect [%]
67 | Cc1nc2ccnn2c(C)c1CCC(=O)N1CCC(C(N)=O)CC1 | 1.242
68 | Cc1cc(CN2CCN(c3ccc4nncn4n3)C(C)C2)on1 (centres undefined) | 105.9
69 | COc1cccc(CC2CCCN2CCCO)c1 (centres undefined) | 13.01
70 | CCCS(=O)(=O)N1CCC2(CC1)COCCN(C(C)=O)C2 | -12.8
71 | CCOc1ccc(-n2nc(C)c(CC(C)=O)c2C)cc1C(N)=O | -4.424
72 | CCN(CC1CCOC1)C(=O)c1cc(OC)c2c(c1)OCCO2 (centres undefined) | -3.228
73 | CCCN1CCC(Cc2noc(-c3cccnc3OC)n2)CC1 | 111
74 | CN(Cc1nc(N)c2ccccc2n1)CC1CCCN1c1cccnn1 (centres undefined) | -0.6342
75 | CCN(CC)C(=O)Nc1ccc(C(=O)N(C)C)c(C)c1 | -2.57
76 | Cc1n[nH]c(C)c1NC(=O)CN1CCn2c(nnc2C(C)C)C1 | -1.446
77 | Cc1noc(C)c1CN(C)c1ncnc2onc(C)c12 | 10.95
78 | CCOC(=O)N1CCC(NC(=O)Nc2cccnc2OCC)CC1 | 102.8
79 | c1cc(-c2cnc(C3CCNCC3)cn2)n[nH]1 | 125.1
80 | CN(C)CCN1CCC(NC2CSCCc3ccccc32)CC1 (centres undefined) | -11.44
81 | O=C1NC2(Nc3ncccc31)C(=O)Nc1c2ccc(Cl)c1F (centres undefined) | -11.72
82 | Cc1cc(CN(C)C(=O)c2cccc(CCC(C)(C)O)c2)no1 | 3.557
83 | CC(O)CN1CCC(CNCc2cn(-c3ccccc3)nn2)CC1 (centres undefined) | 3.471
84 | Cn1c2c(c(=O)n1C)CN(C(=O)c1cnccn1)CCC2 | 106.7
85 | CCOc1ccccc1C(CC(=O)Nc1ccccc1F)NC(C)=O (centres undefined) | -7.406
86 | O=C(CSC1=NS(=O)(=O)c2cc(Cl)ccc2N1)c1ccccc1 | 112.7
87 | COc1cc(CN2CCCC(Nc3cccc(F)c3)C2)cc(Cl)c1O (centres undefined) | 5.248
88 | O=c1n(CCNCc2cccc3ccccc23)nc2ccccn12 | 89.88

Row | Compound | Percent Effect [%]
89 | Cc1cncc(C2CCCN2CC(N)=O)n1 (centres undefined) | 143.4
90 | c1ccc(-c2nc3c(c(NCCc4c[nH]cn4)n2)CCNC3)cc1 | 7.707
91 | CC(=O)NCC(=O)N1Cc2nccn2CC(COc2cccnc2)C1.O=C(O)C(F)(F)F (centres undefined) | 111.9
92 | COc1ccccc1OC1(C(=O)O)CCN(c2nccnc2OC)CC1 | -49.7
93 | CN(C(=O)c1ccc(NC(=O)c2cc[nH]n2)cc1)C1CCCCC1 | -4.101
94 | O=C(NCCCNc1ccc(C(F)(F)F)cn1)c1ccc(F)cc1Br | 166.7
95 | COCCN1CCN(C(=O)c2ccc(C)cc2F)[C@H]2CS(=O)(=O)C[C@H]21 | 8.657
96 | CC(C)Nc1nc2c(c(N(C)C)n1)CCN(Cc1nccn1C)CC2.O=C(O)C(F)(F)F | -14.43
97 | Cc1cc(CCC(=O)NCc2nccn2C)ccc1Br | 125.4
98 | CCOCC(=O)NCC1Cn2nnc(-c3cccc(F)c3)c2CO1 (centres undefined) | -1.189
99 | Cc1ccccc1C1CN(c2cnn(C)c(=O)c2Cl)CCO1 (centres undefined) | 91.27
100 | Cc1ccccc1C1CCN(C(=O)CCNS(C)(=O)=O)C1 (centres undefined) | -0.3491
101 | CCS(=O)(=O)N1CCC2(CCN(Cc3cccc(OC)c3)CC2)CC1.O=C(O)C(F)(F)F | -27.27
102 | CCOCCN1CCN(Cc2nc(C3CC3)no2)CC1CC (centres undefined) | -17.64
103 | CC(=O)c1ccc(C(=O)NCC2Cc3ccccc3O2)s1 (centres undefined) | -26.22
104 | CN(C)C1(CNc2ncc(Br)cn2)CCOCC1 | 25.75
105 | CCc1ncc2c(n1)CN(C(=O)c1c(C)[nH]c3c1C(=O)CCC3)C2 | 17.5
106 | Cc1cc(C(=O)N2CCC(NC(=O)c3cccnc3)CC2)c(C)o1 | -8.9
107 | Cc1cc(-c2ccc(C(=O)O)cc2)nc(C2CCCN(C(C)C)C2)n1 (centres undefined) | 2.794
108 | O=C(NCCCOCC1CC1)Nc1ccc(F)cc1 | 3.334
109 | CCN1CCC(CNS(=O)(=O)N2CCc3ccccc3C2)C1 (centres undefined) | 5.13
